Laboratory results from ChEMBL document CHEMBL3988442, “University of Dundee, Small-Polar-MMV Screening Library” (2021).

How the values were obtained:
[1] = molecular target: T1, Aspartate--tRNA(Asp/Asn) ligase (Mycobacterium tuberculosis (strain ATCC 25618 / H37Rv)) (UniProt P9WFW3); experiment: Assay for Asp RNA synthetase-1 from Mycobacterium tuberculosis; format: functional; set-up: scale not given: direction of the effect not stated beside the values; conditions: 30 µM; note: in the data most compounds retested in dose-response had high values
T1 sequence (whole entry): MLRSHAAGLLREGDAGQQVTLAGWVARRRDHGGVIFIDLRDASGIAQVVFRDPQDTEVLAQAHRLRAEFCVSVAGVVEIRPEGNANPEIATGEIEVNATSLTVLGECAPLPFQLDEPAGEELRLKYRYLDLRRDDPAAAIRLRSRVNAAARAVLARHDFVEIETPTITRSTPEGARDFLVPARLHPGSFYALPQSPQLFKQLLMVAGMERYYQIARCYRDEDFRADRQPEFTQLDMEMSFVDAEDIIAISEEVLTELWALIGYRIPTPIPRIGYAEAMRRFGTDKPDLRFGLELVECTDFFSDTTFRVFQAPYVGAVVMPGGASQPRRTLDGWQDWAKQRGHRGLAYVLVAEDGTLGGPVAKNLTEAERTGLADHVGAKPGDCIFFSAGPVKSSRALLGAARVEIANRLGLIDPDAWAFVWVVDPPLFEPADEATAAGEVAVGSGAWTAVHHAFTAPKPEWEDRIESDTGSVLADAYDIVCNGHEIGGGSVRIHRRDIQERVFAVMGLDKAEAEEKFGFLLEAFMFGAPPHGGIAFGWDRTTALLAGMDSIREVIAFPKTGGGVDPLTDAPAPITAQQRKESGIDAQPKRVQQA

[2] = molecular target: Shiga toxin 2 (Escherichia coli O157:H7) (UniProt P09385+P09386); experiment: E. coli 0.157:H7 Shiga Toxin SOP - stx2 screening assay; format: functional; set-up: scale not given: direction of the effect not stated beside the values; conditions: 30 µM

Row | Structure (SMILES) | Percent Effect [1] [%] | Percent Effect [2] [%]
1 | Cc1nnc(CCNC2CCN(c3ncnc4c(C)csc34)CC2)s1 | 0.208 | -65.7
2 | CC1(C)Cc2ccccc2-c2nc(NCCO)[nH]c(=O)c21 | 3.08 | 0.00332
3 | O=C(c1ccccn1)N1CCc2nc(-c3cnccn3)nc(O)c2C1 | -1.53 | -15.6
4 | CCNC(=O)c1ncn2c1CN(C)S(=O)(=O)c1ccccc1-2 | -3.46 | -5.52
5 | c1ccc(-c2cc(CN3CCC(c4ccn[nH]4)CC3)on2)cc1 | 2.46 | -49.6
6 | Cc1ncsc1-c1nnc(C2CCN(Cc3ccc(F)cc3)CC2)o1 | 4.24 | -43.6
7 | CC(=O)Nc1nc(C(=O)N2CCCC2Cn2cc(C)cn2)cs1 (configuration not stated) | -1.84 | 20.3
8 | Cc1ccc(C(=O)N2CCN(CCc3cccs3)CC2)c(=O)[nH]1 | -1.83 | -29.5
9 | CC(=O)c1ccccc1C(=O)NCC1(CO)CC1 | 2.82 | -19.8
10 | COc1ccc(OC)c(Sc2ncccc2C(=O)N(C)CCC#N)c1 | -6.44 | 13.3
11 | CC(C)c1nc(C2CCCN2CC(=O)N2CCNC2=O)no1 (configuration not stated) | 1.61 | -10.5
12 | Cc1ccc(C2CSCCN2C(=O)c2ccc(C(N)=O)cc2)o1 (configuration not stated) | -1.11 | 8.19
13 | CCN(Cc1nc2c(cnn2C)c(=O)[nH]1)c1cccc(F)c1 | 1.24 | -7.65
14 | O=C(c1cc(C2CC2)on1)N1CCCC(n2cncn2)C1 (configuration not stated) | -0.789 | -16.7
15 | CCN1CCN(c2ncc(-c3cc(C)no3)c(-c3ccc(C)s3)n2)CC1 | 2.72 | 2.82
16 | O=C(c1ccc[nH]1)N1C[C@H]2CN(Cc3cccc(F)c3)C(=O)[C@H]2C1 | 0.565 | -9.53
17 | Cc1nc(C(C)C)sc1C(=O)NS(=O)(=O)c1ccc(C#N)cc1 | -3.09 | 0.0303
18 | COc1nccc(N2CCN(Cc3ccc(C)cc3)C(=O)C2)c1C#N | 3.98 | -64.8
19 | COC(=O)CN(C)C1CCc2ccccc21 (configuration not stated) | -6.57 | 28.1
20 | Cn1cccc1C(=O)NCc1cnc2n1CCN(C(=O)N1CCCC1)C2 | -0.495 | -94.8
21 | CN1CCN(CCCNC(=O)c2cc(Cl)c3c(c2)OCO3)CC1 | -5.91 | -42.5
22 | Nc1nc2nc(C3CCCN(C(=O)c4cscn4)C3)ccc2s1 (configuration not stated) | 0.603 | -35.5
23 | COc1ccc(C(CNC(=O)Nc2cn[nH]c2)N2CCOCC2)cc1 (configuration not stated) | 1.21 | 23.8

Row | Structure (SMILES) | Percent Effect [1] [%] | Percent Effect [2] [%]
24 | CNc1nc(CNC(=O)Nc2ccccc2SC)cs1 | -0.278 | 22.5
25 | c1ccc(-n2ncc(CNC3CCc4ncnn4C3)n2)cc1 (configuration not stated) | 1.39 | -16.9
26 | O=C(c1ccc(Br)s1)N1CCN(Cc2ccc(OC(F)(F)F)cc2)CC1 | -3.13 | -21.7
27 | O=C(Nc1nccs1)N1CCCC(N2CCNC2=O)C1 (configuration not stated) | 0.977 | -10.1
28 | COc1cccc(C(=O)N2CCc3ncnc(C)c3CC2)c1 | -1.32 | -12
29 | CCOc1ccc(Cl)c(C(=O)N2CCN(C(=O)c3ccoc3C)CC2)n1 | -4.19 | -1.17
30 | Cc1cnn(CC2CN(CC(=O)N(C)Cc3cccs3)CCO2)c1 (configuration not stated) | -5.6 | -8.69
31 | Cc1nn(C)c(N(C)C)c1CNCC(O)COc1ccc(F)cc1 (configuration not stated) | -7.16 | 8.48
32 | Cc1cc(-c2nn(C)c(Cl)c2CN2Cc3ccccc3C(O)C2)no1 (configuration not stated) | 8.53 | 43.3
33 | CN1CC(=O)N(c2cnn(C)c2)CC12CCN(Cc1nccn1C)C2 (configuration not stated) | -3.88 | -23.4
34 | CCOC(=O)c1c(NC(=O)CN2CCN(C(C)=O)CC2)sc2c1CCC2 | -3.95 | 16.4
35 | OCC1CCCN1c1cc(N2CCN(c3ccccn3)CC2)ncn1 (configuration not stated) | -3.49 | 32.6
36 | Cn1cc(-c2nc(CNCCn3cccn3)cs2)cn1 | -0.0111 | -121
37 | Cn1cc(N2CC3(CCN(S(=O)(=O)C4CC4)C3)CC2=O)cn1 (configuration not stated) | -0.32 | -17.6
38 | Cc1ncsc1C(=O)N(Cc1cccnc1)C1CC1 | -0.522 | 5.93
39 | Cc1cc(CNC2CCCN(c3cccnn3)C2)no1 (configuration not stated) | 6.9 | -69.6
40 | CCCS(=O)(=O)N1CCC2(CC1)CN(c1ccccn1)CCO2 | 2.47 | -46.8
41 | CC(NC(=O)C1=NN(C)C(=O)CC1)c1ccc(F)cc1F (configuration not stated) | -4.46 | -6.55
42 | O=C(c1ccc(F)cc1Cl)N1CCC(Nc2cccnn2)CC1 | 4.05 | -21.1
43 | CC(C)(C)OC(=O)N1CCN(C(=O)c2sccc2C2CC2)CC1 | -2.9 | -0.841
44 | COc1ccccc1Oc1ncccc1CNC(=O)C(C)N1CCCC1 (configuration not stated) | -0.0279 | 6.37
45 | CNC(=O)c1ccc(C2CN(C(=O)c3cncs3)CCO2)nc1 (configuration not stated) | 3.26 | -3.71
46 | O=C1OCCN1CCOc1nc(-c2ccccc2Cl)no1 | -7.33 | -14.8
